Experimental findings from PubChem BioAssay are described below.

Assay [1] relates to TRPC4 beta (transient receptor potential cation channel C4), mouse. As to the kind of experiment: activators of mouse TRPC4 channel, confirmation, cell-based, Fluo4 calcium, HEK293 TRPC4beta/mu-opioid, duplicates, 10 µM (AID 2426). The settings on record: Fluo4 calcium fluorescence, at 10 µM; stronger effect = higher value.
Assay [2] deals with transient receptor potential cation channel C4 beta (TRPC4), mouse. The experiment in a line: activators of mouse TRPC4 channel, confirmation, cell-based, second round, Fluo4, HEK293 TRPC4beta/mu-opioid, 1 µM (AID 2461;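 active = primary screen active and over 50% activation in each of two duplicate runs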). Conditions: Fluo4 calcium fluorescence, at 1 µM; stronger effect = higher value.
Assay [3] has as its system TRPC4 (transient receptor potential cation channel C4 beta), mouse. As to the kind of experiment: positive allosteric modulators of mouse TRPC4, confirmation, cell-based, second round, Fluo-4, HEK293 TRPC4beta/mu-opioid, 1 µM (AID 2554;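 active = primary screen hit whose fluorescence ratio, in both repeats, exceeds the weak agonist control mean by 3 SD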). The settings on record: DAMGO EC20, Fluo-4 calcium flux, at 1 µM; stronger effect = higher value. A general note: Calcium flux is commonly read through the fluorescence of an indicator in the cells.

The subject of assay [4] is TRPC4 beta (transient receptor potential cation channel C4), mouse. The experiment in a line: positive allosteric modulators of mouse TRPC4, confirmation, cell-based, Fluo-4, HEK293 TRPC4beta/mu-opioid (AID 2555;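 active = primary screen hit whose calcium fluorescence ratio, in both repeats, exceeds the weak agonist control mean by 3 SD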). Conditions: DAMGO EC20, Fluo-4 calcium flux, at 10 µM; stronger effect = higher value.
Assay [5] deals with Short transient receptor potential channel 4 (Mus musculus) (UniProt Q9QUQ5). The experiment in a line: inhibitors of mouse TRPC4 channel, confirmation, cell-based, Fluo4, HEK293 TRPC4beta/mu-opioid (AID 2636;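 active = calcium signal cut by more than 3 SD below the full-agonist control yet still positive, in both repeats and the earlier primary screen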). Conditions: DAMGO, Fluo4 calcium flux, at 10 µM; stronger effect = higher value.
Short transient receptor potential channel 4 (Mus musculus), sequence (Q9QUQ5 whole entry, looked up): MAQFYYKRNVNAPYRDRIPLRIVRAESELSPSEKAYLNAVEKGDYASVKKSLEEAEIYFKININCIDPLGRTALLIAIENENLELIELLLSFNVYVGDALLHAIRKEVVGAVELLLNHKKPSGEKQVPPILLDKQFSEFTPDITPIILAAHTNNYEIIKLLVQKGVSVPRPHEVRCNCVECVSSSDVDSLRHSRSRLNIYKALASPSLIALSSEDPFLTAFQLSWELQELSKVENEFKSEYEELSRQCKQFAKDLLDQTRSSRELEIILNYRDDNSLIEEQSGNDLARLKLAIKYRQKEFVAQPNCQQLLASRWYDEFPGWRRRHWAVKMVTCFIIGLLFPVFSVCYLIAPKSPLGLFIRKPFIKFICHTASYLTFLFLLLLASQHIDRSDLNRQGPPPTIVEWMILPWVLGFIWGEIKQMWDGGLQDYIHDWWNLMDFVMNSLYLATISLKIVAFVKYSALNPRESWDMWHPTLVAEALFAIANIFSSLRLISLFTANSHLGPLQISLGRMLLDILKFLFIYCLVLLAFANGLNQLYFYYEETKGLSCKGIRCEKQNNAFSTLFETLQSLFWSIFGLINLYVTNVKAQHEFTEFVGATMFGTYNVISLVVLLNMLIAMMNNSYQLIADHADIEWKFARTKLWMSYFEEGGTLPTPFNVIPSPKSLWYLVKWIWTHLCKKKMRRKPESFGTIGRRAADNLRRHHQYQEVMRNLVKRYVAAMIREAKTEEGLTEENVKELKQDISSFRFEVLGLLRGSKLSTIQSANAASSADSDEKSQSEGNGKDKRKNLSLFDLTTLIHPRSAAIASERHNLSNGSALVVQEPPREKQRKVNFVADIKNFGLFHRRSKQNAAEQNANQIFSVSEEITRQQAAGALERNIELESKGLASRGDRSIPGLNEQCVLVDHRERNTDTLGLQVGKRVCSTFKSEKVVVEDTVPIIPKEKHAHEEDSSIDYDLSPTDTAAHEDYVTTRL
For assay [6] the target is unchanged. The experiment in a line: inhibitors of mouse TRPC4 channel, confirmation, cell-based, second round, Fluo4, HEK293 TRPC4beta/mu-opioid, 1 µM (AID 2637;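 active = calcium signal ratio cut to more than 3 SD under the fully stimulated control mean yet still positive, in both repeats and the primary screen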;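 for inhibition: percent of integrated ratio relative to wells lacking test compound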). The settings on record: Fluo4 calcium flux, DAMGO, at 1 µM; stronger effect = higher value.
The target is the same in assay [7]. As to the kind of experiment: mouse TRPC4 channel activators, dose response, cell-based, HEK293 TRPC4/mu-opioid, Fluo-4 calcium (AID 434937;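 active = primary screen activator hit with a dose response curve and TRPC4 channel activation at any tested dose; inactive = no activation, no dose response, or not a primary hit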).
Assay [8] has the same target. As to the kind of experiment: TRPC4 positive allosteric modulators, dose response, cell-based, HEK293 TRPC4/mu-opioid, Fluo-4 calcium, EC20 DAMGO (AID 434941;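 active = earlier screen potentiator hit that boosts the TRPC4 ion channel at some dose, with a dose response; inactive = no potentiation, no dose response, or not a prior hit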;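 note: calcium entry triggered by an EC20 dose of DAMGO at the co-expressed mu-opioid receptor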).
Assay [9] has the same target. The experiment in a line: mouse TRPC4 channel inhibitors, dose response, cell-based, HEK293 TRPC4/mu-opioid, Fluo-4 calcium (AID 434942;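 active = primary screen inhibitor hit that blocks the TRPC4 channel at some tested dose, yielding a dose curve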).
Assay [10] has as its target Short transient receptor potential channel 6 (Mus musculus) (UniProt Q61143). As to the kind of experiment: inhibition of mouse TRPC6 channel, confirmation, selectivity assay for TRPC4 inhibitor project, cell-based, HEK293, membrane potential dye, duplicate (AID 434948;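 active = active in primary screen and both duplicates, each dropping signal beyond three positive-control SD with fluorescence still positive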). Conditions: HEK293 TRPC6, membrane potential dye fluorescence, at 10 µM, stimulated with maximal-effect acetylcholine; stronger effect = higher value.

Assay [11] has the same target. The experiment in a line: activation of mouse TRPC6 channel, confirmation, selectivity assay for TRPC4 activator project, cell-based, HEK293, membrane potential dye, duplicate (AID 434950;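 active = membrane potential signal rise above negative control mean plus 3 SD in both duplicates, also active in the earlier TRPC4 screen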;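 for activation: 0% = buffer only wells and 100% = acetylcholine maximal-effect wells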). Conditions: HEK293 TRPC6, membrane potential fluorescence, at 10 µM; stronger effect = higher value.
For assay [12] the target is unchanged. The experiment in a line: TRPC6 potentiation by TRPC4 potentiator hits, confirmation, selectivity assay for TRPC4 potentiator project, HEK293 cells, membrane potential dye, duplicate (AID 434952;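 active = compound raising the membrane signal above positive-control mean plus 3 SD in both repeats, and a primary screen hit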). The settings on record: HEK293 TRPC6, membrane potential dye fluorescence, at 10 µM, maximal acetylcholine added after compound; stronger effect = higher value.
Assay [13] addresses Short transient receptor potential channel 4 (Mus musculus) (UniProt Q9QUQ5). As to the kind of experiment: calcium flux activators in TRPC4/5HT1a cells, counter-screen for TRPC4 activator project, cell-based, second counter screen, HEK293 TRPC4/5HT1a, Fluo-4 (AID 434977;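 active = calcium signal rise above buffer-control mean plus 5 SD in both duplicates, and also a hit in the primary screen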). Conditions: Fluo-4 calcium flux, at 10 µM; stronger effect = higher value.
The nature of assay [14]: calcium flux inhibitors in TRPC4/5HT1a cells, confirmation, counter-screen for TRPC4 inhibitor project, cell-based, second counter screen, HEK293 TRPC4/5HT1a, Fluo-4 (AID 434978;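 active = primary screen active whose calcium signal fell more than 3 SD beyond the full-serotonin control mean in both duplicate plates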;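 for outcome: serotonin given first at submaximal then at maximal dose after compound preincubation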). The settings on record: Fluo-4 calcium flux, at 10 µM, serotonin added to trigger calcium flux; stronger effect = higher value.
Assay [15] relates to TRPC4 (mouse), co-expressed with 5HT1a in HEK293. As to the kind of experiment: calcium flux potentiators in TRPC4/5HT1a cells, confirmation, counter-screen for TRPC4 potentiator project, cell-based, second counter screen, HEK293 TRPC4/5HT1a, Fluo-4 (AID 434979;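 active = signal rise over 3 SD above mean of control wells given weak agonist, in both repeats and first screen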). Conditions: Fluo-4 calcium flux, at 10 µM, serotonin added at its EC20 dose; stronger effect = higher value.
Assay [16] in a line: calcium flux activation in mu-opioid HEK293 cells, confirmation, counter-screen for TRPC4 activator project, cell-based, HEK293 mu-opioid receptor line (AID 449723;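 active = hit in primary screen, with calcium signal over 5 SD above buffer well mean in both duplicates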;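 note: counter screen cells carry the mu-opioid receptor alone and lack TRPC4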). Conditions: Fluo-4 calcium fluorescence, at 10 µM; stronger effect = higher value.
Assay [17] in a line: calcium flux enhancement in mu-opioid HEK293 cells, confirmation, counter-screen for TRPC4 allosteric potentiator project, cell-based, HEK293 mu-opioid receptor line (AID 449724;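 active = calcium signal rise more than 3 SD above the low-dose agonist control mean, in both duplicate plates and the primary screen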;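 note: HEK293 cells carrying mu-opioid receptor only with no TRPC4 channel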). The settings on record: Fluo-4 calcium flux, at 10 µM, compound added before EC20 DAMGO stimulus; stronger effect = higher value.

For some of these results: Measured potencies and affinities stand elsewhere. Active and inactive are the calls of the source.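 Rule for the calls, unless noted: active = fluorescence ratio normalized to control raised more than 50% in primary screen plus both repeat runs; inactive = the rest.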

Short transient receptor potential channel 6 (Mus musculus), sequence (Q61143 whole entry, looked up): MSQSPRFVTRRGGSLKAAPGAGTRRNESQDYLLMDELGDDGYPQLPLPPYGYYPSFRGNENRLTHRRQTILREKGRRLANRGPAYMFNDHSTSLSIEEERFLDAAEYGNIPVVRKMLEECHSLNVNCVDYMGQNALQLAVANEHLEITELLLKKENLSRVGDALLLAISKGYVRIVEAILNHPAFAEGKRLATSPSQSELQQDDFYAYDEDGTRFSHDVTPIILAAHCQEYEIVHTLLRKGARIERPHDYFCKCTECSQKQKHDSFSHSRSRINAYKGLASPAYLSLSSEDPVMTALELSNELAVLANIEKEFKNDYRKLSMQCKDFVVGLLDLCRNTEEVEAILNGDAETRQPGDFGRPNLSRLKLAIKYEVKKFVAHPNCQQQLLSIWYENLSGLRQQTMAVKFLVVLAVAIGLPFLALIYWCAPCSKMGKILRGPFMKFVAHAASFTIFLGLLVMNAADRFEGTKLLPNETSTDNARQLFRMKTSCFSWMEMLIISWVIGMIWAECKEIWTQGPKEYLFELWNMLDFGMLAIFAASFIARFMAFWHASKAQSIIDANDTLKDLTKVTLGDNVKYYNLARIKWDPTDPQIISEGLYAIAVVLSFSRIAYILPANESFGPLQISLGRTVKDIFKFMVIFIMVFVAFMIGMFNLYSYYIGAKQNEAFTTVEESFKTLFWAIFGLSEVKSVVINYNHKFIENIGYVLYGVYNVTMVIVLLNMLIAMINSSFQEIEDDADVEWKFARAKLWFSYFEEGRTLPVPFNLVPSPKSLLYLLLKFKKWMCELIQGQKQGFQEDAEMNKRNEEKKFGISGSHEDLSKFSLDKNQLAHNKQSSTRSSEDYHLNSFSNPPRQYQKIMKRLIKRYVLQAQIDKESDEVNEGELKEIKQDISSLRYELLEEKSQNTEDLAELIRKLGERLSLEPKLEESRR

With `O=C(CSc1nnc(-c2ccccc2)o1)c1ccc2c(c1)OCCO2`, the outcome in assay [1], in assay [2], in assay [3], in assay [4], in assay [5] and in [6] was inactive. Also, the result in assay [7], in [8], in [9], in [10], in assay [11] and in [12] was inactive. Further, the outcome in [13], in assay [14], in assay [15], in [16] and in assay [17] was inactive.
As to `CCN1CCN(CCC(=O)Nc2ccccc2OC)CC1`, the result in assay [1], in assay [2], in assay [3], in [5], in [6] and in assay [7] was inactive. The outcome in assay [8], in [9], in assay [10], in assay [11], in assay [12] and in assay [13] was inactive. The result in assay [14], in assay [16] and in assay [17] was inactive. In addition, the potentiation in [4] is 11% (active); in assay [15] it was 17.3% (active).
Turning to `CC(C)c1ccc(OCc2ccc(C(=O)N3CCCC3)o2)cc1`, the result in assay [1], in [2], in assay [3], in [5], in assay [6] and in assay [7] was inactive. Further, the result in assay [8], in assay [9], in assay [10], in assay [11], in assay [12] and in assay [13] was inactive. For the same compound, the result in [14], in [15], in [16] and in [17] was inactive. Also, the potentiation in assay [4] was 39% (active).
Take `C/C(CC(=O)NCc1ccc(Cl)cc1)=N\NC(=O)COc1ccc(C)cc1Br`: the outcome in assay [1], in [2], in assay [3], in [4], in [5] and in assay [6] was inactive. In addition, the outcome in [7], in assay [8], in [9], in [10], in [11] and in [12] was inactive. For the same compound, the result in assay [13], in [14], in assay [15], in assay [16] and in [17] was inactive.
For `Cc1oc(-c2cccc(F)c2)nc1CN(Cc1ccccc1)C[C@@H]1CCC(=O)N1`, the outcome in assay [1], in [2], in [3], in [4], in assay [5] and in assay [6] was inactive. Also, the outcome in [7], in assay [8], in assay [9], in assay [10], in [11] and in assay [12] was inactive. Moreover, the result in [13], in assay [14], in assay [15], in [16] and in assay [17] was inactive.
Take `C/C=C/Cn1c(SCCCc2ccccc2)nc2c1c(=O)[nH]c(=O)n2C`: the result in assay [1], in [2], in [5], in [6], in [7] and in assay [8] was inactive. For the same compound, the outcome in assay [9], in assay [10], in [11], in assay [12], in assay [13] and in [14] was inactive. In addition, the outcome in assay [16] and in assay [17] was inactive. Further, the potentiation was 12% (active) in [3], 27% (active) in assay [4] and 88.5% (active) in assay [15].
Regarding `Cc1oc(-c2ccc(Cl)cc2)nc1CN1CCC(C(=O)N2CCc3ccccc3C2)CC1`, the result in assay [1], in assay [2], in [3], in assay [5], in [6] and in assay [7] was inactive. In addition, the result in assay [8], in assay [9], in assay [10], in [11], in [12] and in [13] was inactive. Besides, the outcome in assay [14], in [16] and in [17] was inactive. The values for the potentiation in assay [4] and in [15] were 16% (active) and 10.2% (active), respectively.
On to `COc1cccc(OCCOCCNCCO)c1`, for which the result in [1], in [2], in [3], in [4], in assay [5] and in assay [6] was inactive. In addition, the result in assay [7], in assay [8], in assay [9], in [10], in assay [12] and in assay [13] was inactive. Moreover, the result in [14], in [15], in [16] and in [17] was inactive. Further, the activation in assay [11] is 33.5% (active).
By inhibition is commonly meant the drop in the measured response relative to a control, in per cent. With `Cn1c(=O)n(CCCO)c(=O)c2c1nc1n2CCCN1Cc1ccccc1`, the result in assay [1], in assay [2], in assay [3], in assay [4], in [7] and in assay [8] was inactive. The result in assay [9], in assay [10], in [11], in assay [12], in assay [13] and in [15] was inactive. The result in [16] and in [17] was inactive. Moreover, the inhibition was 86% (active) in assay [5], 46% (active) in assay [6] and 28.4% (active) in [14].
Regarding `OC(CNCCc1ccc(C(F)(F)F)cc1)COc1ccc2ccccc2c1` (stereo not drawn), the outcome in [1], in [2], in [3], in [4], in assay [5] and in assay [6] was inactive. The outcome in [7], in assay [8], in assay [9], in assay [10], in [11] and in assay [12] was inactive. The result in [13], in assay [14], in [15], in [16] and in assay [17] was inactive.
Consider `CC1CCCN(C2=C(NS(=O)(=O)c3ccc(Br)cc3)C(=O)c3ccccc3C2=O)C1` (stereo not drawn), for which the result in [1], in assay [2], in [3], in assay [4], in assay [5] and in assay [6] was inactive. Moreover, the outcome in [7], in assay [8], in [9], in [10], in assay [11] and in assay [12] was inactive. The outcome in [13], in assay [14], in assay [15], in [16] and in [17] was inactive.
In the case of `c1ccc2c(c1)[nH]c1c(N3CCCC3)ncnc12`, the outcome in assay [1], in assay [2], in [3], in assay [4], in [5] and in assay [6] was inactive. For the same compound, the result in [7], in [8], in assay [9], in [10], in assay [11] and in assay [12] was inactive. In addition, the result in [13], in [14], in [15], in [16] and in assay [17] was inactive.
As to `c1ccc(-c2cnc(SCCN3CCOCC3)n2CC2CCCO2)cc1` (stereo not drawn), the outcome in assay [1], in [2], in [3], in assay [4], in [5] and in assay [6] was inactive. In addition, the result in [7], in assay [8], in assay [9], in assay [10], in [11] and in [12] was inactive. Besides, the result in [13], in assay [14], in [15], in assay [16] and in [17] was inactive.
Take `CCCCN(C)CCNC(=S)Nc1ccc2nc(N3CCN(CC)CC3)cc(C)c2c1`: the result in assay [1], in [2], in assay [4], in [5], in assay [6] and in assay [7] was inactive. Further, the outcome in assay [8], in assay [9], in assay [10], in assay [11], in assay [12] and in assay [13] was inactive. In addition, the result in assay [14], in [16] and in [17] was inactive. Moreover, the potentiation in assay [3] is 11% (active); in assay [15], 18% (active).
